The values that follow come from article PMC7862700, “An all-to-all approach to the identification of sequence-specific readers for epigenetic DNA modifications on cytosine”.

What all share (assay): DAPPL (digital affinity profiling via proximity ligation, sequencing); 10 mM Tris-HCl pH 7.5, 50 mM NaCl, 1 mM DTT, 4% glycerol, room temperature, 30 min; GST-TFs on glutathione beads, 16-mer random dsDNA library, 0.1% formaldehyde crosslink after washing; high values mean tight binding
What all share (conditions): protein: recombinant; tags: N-terminal GST; dsDNA, one strand shown

Test [1] deals with T1, FLI1 (Homo sapiens, UniProt Q01543 1-452).
T1 sequence: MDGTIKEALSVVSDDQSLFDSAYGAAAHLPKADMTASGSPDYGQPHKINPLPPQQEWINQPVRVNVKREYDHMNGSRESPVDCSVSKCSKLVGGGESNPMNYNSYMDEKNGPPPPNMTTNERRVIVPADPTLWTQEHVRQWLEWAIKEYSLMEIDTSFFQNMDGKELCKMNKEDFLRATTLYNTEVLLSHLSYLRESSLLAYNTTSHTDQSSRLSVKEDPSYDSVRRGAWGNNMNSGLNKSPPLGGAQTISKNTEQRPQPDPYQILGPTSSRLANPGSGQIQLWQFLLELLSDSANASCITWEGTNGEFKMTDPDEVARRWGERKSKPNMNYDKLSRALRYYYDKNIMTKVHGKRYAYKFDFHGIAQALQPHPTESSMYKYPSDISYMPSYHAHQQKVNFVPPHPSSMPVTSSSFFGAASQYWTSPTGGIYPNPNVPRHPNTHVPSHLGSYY
Put shortly:
(§1)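 Sequencing on an Illumina NextSeq500 followed washing, crosslinking with 0.1% formaldehyde, proximity ligation (BsaI/T4 ligase, 1 h, 37 °C) and PCR amplification of pools that had been incubated for 30 min at room temperature with 200 nmole of a random double-stranded 16-mer DNA library in Tris/NaCl/DTT/glycerol buffer. Each pool held DNA-barcoded human transcription factors, expressed in yeast as GST fusions and captured on glutathione beads, plus a tag-only sample. Binding signal is a hexamer's read frequency for a factor divided by its frequency in the tag-only sample.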

The target of test [2] is T2, ELK1 (Homo sapiens, UniProt P19419 1-428).
T2 sequence: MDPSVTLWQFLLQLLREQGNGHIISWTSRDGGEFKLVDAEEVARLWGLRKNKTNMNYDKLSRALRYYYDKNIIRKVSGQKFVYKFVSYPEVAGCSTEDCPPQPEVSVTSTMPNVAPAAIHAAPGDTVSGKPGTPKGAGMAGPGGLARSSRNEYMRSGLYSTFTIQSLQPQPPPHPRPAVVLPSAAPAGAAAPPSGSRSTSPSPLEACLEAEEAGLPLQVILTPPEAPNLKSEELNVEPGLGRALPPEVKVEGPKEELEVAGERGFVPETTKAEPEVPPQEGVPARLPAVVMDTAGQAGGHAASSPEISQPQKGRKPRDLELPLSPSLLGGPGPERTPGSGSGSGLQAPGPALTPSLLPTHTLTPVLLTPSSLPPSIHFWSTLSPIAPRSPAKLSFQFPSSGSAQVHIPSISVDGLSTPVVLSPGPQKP
A digest of the protocol:
as §1

Test [3] has as its target T3, GABPA (Homo sapiens, UniProt Q06546 1-454).
T3 sequence: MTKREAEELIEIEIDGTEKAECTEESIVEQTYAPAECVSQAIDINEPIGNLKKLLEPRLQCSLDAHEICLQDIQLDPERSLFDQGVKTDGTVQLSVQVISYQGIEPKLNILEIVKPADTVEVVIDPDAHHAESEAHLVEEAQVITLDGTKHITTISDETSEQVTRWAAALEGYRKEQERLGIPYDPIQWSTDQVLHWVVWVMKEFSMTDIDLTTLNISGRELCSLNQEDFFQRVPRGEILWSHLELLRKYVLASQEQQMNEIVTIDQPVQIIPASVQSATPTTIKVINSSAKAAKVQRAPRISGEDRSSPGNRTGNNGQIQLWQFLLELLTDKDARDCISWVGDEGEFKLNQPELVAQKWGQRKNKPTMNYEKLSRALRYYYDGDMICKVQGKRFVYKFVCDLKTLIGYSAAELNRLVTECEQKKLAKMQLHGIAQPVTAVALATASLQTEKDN
Put shortly: as §1

Test [4] has as its target ELF1 (Homo sapiens, UniProt P32519 1-619). Put shortly:
as §1

Test [5] deals with T4, EHF (Homo sapiens, UniProt Q9NZC4 1-300).
T4 sequence: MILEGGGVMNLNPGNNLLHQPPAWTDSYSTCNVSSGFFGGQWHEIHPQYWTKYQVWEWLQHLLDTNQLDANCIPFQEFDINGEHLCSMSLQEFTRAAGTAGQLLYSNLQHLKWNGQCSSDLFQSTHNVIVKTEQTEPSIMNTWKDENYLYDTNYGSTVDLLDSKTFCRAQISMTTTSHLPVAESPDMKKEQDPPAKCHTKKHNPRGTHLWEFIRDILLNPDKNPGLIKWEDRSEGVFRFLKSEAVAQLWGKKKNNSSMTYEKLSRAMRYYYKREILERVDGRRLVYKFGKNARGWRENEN
A digest of the protocol:
as §1

The target of test [6] is SPI1 (Homo sapiens, UniProt P17947 1-270). A digest of the protocol:
as §1

Test [7] addresses SPIB (Homo sapiens, UniProt Q01892 1-262). A digest of the protocol:
as §1

The target in test [8] is T5, ELK3 (Homo sapiens, UniProt P41970 1-407).
T5 sequence: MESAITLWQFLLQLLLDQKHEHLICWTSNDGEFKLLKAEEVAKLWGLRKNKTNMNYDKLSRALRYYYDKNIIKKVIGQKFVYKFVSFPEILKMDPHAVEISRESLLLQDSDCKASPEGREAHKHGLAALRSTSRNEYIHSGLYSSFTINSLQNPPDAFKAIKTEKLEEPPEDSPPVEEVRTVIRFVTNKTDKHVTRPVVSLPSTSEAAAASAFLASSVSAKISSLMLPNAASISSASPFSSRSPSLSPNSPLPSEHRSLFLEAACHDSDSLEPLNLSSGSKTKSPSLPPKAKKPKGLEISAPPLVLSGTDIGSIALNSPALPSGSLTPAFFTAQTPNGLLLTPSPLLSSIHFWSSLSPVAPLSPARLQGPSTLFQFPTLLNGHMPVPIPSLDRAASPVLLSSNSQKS
Put shortly:
as §1

Test [9] addresses T6, FEV (Homo sapiens, UniProt Q99581 1-238).
T6 sequence: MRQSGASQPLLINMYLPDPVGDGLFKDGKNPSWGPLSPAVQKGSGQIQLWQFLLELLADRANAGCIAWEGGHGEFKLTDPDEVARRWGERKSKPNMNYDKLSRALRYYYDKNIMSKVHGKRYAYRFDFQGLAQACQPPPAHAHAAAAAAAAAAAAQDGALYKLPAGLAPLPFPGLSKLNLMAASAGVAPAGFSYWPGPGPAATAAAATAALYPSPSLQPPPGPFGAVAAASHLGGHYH
Put shortly: as §1

Test [10] has as its target ETV5 (Homo sapiens, UniProt P41161 1-510). Put shortly: as §1
Test [11] has as its target T7, SPIC (Homo sapiens, UniProt Q8N5J4 1-248).
T7 sequence: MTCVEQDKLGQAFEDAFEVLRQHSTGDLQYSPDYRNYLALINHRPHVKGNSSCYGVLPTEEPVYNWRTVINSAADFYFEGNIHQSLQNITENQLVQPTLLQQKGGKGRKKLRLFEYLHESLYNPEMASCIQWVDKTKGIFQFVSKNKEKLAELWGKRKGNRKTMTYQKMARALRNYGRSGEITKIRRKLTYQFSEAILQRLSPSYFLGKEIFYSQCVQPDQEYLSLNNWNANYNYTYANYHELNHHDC
A digest of the protocol: as §1

For test [12], the target named is ELF4 (Homo sapiens, UniProt Q99607 1-663). A digest of the protocol:
as §1

The target in test [13] is T8, ELK4 (Homo sapiens, UniProt P28324-2 1-405).
T8 sequence: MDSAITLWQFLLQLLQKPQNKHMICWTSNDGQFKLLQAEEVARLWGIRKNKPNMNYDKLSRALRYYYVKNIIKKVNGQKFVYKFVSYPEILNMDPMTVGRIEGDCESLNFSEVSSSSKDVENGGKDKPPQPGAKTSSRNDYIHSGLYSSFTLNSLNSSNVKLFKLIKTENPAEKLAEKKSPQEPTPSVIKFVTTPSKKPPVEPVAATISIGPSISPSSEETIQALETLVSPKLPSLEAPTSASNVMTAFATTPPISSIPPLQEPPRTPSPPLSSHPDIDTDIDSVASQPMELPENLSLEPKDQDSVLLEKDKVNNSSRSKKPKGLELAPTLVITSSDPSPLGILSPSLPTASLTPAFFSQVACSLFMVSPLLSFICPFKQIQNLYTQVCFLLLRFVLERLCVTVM
Put shortly:
as §1

In test [14] the target is T9, ETV2 (Homo sapiens, UniProt O00321 1-342).
T9 sequence: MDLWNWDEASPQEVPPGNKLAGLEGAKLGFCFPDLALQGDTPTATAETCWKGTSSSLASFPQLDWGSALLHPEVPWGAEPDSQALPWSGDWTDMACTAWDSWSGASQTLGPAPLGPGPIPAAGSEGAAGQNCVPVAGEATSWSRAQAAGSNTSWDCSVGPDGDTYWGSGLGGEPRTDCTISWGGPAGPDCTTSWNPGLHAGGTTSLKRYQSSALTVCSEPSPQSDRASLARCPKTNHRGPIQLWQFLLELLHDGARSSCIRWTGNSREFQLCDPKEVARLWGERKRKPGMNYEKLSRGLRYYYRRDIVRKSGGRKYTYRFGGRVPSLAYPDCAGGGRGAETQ
A digest of the protocol:
as §1

Test [15] addresses T10, ELF3 (Homo sapiens, UniProt P78545 1-371).
T10 sequence: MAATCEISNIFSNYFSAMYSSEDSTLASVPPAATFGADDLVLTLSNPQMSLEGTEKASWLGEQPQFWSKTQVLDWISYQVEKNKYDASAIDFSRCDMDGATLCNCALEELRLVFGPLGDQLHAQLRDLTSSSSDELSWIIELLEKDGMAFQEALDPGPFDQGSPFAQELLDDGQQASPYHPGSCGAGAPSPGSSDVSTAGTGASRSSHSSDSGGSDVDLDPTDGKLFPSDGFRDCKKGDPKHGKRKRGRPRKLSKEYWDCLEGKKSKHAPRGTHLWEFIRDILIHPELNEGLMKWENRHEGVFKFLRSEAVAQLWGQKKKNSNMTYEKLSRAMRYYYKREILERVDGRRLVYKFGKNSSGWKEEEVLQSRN
A digest of the protocol: as §1

Test [16] has as its target ETV1 (Homo sapiens, UniProt P50549 1-477). A digest of the protocol: as §1

ETV5, sequence (P41161 whole entry): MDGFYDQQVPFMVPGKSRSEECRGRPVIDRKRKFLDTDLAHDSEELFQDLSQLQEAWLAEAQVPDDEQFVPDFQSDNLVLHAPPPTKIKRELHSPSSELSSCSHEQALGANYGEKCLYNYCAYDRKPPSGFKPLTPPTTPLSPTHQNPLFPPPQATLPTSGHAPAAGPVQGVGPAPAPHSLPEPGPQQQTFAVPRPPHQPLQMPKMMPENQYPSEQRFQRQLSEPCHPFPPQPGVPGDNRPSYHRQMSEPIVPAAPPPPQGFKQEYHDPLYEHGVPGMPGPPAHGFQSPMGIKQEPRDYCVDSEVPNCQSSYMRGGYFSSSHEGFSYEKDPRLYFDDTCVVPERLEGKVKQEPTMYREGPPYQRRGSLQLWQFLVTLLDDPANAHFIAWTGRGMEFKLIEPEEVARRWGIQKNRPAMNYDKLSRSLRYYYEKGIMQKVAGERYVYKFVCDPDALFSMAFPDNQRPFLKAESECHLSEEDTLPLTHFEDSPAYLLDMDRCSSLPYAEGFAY
ELF4, sequence (Q99607 whole entry): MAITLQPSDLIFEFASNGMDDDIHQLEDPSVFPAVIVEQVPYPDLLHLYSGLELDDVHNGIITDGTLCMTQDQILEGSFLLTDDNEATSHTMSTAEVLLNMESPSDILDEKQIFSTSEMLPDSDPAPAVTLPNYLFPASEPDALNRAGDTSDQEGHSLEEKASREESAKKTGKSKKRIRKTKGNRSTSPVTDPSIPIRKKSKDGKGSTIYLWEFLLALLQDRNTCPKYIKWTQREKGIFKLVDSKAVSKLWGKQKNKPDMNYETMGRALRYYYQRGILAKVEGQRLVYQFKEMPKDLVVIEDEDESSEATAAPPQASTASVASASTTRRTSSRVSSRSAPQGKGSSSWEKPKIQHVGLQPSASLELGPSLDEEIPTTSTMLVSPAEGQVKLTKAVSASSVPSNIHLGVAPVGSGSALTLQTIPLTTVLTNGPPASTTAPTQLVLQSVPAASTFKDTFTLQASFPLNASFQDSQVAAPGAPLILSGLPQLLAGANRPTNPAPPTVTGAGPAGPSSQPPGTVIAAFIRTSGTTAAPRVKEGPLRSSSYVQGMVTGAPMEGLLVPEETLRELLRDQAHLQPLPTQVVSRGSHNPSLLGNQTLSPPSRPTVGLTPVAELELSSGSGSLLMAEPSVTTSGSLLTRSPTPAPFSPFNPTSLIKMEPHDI
ETV1, sequence (P50549 whole entry): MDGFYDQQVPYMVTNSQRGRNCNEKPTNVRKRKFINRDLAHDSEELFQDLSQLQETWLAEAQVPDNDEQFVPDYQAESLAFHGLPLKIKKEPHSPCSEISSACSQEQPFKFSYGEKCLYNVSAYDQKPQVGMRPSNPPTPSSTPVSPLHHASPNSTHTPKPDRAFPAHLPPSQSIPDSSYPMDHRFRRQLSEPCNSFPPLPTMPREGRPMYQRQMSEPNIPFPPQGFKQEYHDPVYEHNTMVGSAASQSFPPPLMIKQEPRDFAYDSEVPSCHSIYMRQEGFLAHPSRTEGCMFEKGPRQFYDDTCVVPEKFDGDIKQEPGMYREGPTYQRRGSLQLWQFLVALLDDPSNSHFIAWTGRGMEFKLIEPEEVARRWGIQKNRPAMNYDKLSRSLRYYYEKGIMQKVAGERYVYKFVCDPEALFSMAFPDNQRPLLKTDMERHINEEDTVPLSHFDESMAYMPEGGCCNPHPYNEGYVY
ELF1, sequence (P32519 whole entry): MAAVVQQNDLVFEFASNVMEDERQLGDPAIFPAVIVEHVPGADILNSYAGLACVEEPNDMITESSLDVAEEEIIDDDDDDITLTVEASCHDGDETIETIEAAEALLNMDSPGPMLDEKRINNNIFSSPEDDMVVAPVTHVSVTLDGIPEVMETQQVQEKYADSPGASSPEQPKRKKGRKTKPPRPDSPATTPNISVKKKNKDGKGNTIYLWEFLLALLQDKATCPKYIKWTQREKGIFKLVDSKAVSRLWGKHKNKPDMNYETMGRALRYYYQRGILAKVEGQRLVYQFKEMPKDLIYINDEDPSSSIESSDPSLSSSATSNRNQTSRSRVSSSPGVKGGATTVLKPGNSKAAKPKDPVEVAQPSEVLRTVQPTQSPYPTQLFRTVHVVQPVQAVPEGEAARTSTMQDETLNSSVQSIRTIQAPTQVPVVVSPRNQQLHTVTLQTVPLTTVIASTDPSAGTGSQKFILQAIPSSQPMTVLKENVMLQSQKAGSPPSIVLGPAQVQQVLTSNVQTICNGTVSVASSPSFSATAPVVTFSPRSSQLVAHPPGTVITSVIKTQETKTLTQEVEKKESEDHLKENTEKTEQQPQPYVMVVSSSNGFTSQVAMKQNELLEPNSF
SPIB, sequence (Q01892 whole entry): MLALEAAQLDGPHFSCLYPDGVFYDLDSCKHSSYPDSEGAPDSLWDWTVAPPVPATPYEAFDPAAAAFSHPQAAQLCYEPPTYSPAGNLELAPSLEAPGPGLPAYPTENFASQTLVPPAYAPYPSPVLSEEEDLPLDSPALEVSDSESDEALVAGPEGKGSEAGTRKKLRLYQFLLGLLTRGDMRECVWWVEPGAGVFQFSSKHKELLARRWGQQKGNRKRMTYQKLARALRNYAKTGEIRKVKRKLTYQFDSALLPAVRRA

Consider GCTGAC, for which the binding signal is 1.17 fold enrichment (6-mer frequency, TF over GST control) in [1]; 1.1 fold enrichment (6-mer frequency, TF over GST control) in test [2]; 1.04 fold enrichment (6-mer frequency, TF over GST control) in test [3]; 1.16 fold enrichment (6-mer frequency, TF over GST control) in test [4]; 1.21 fold enrichment (6-mer frequency, TF over GST control) in [5]; 1.04 fold enrichment (6-mer frequency, TF over GST control) in test [6]. Besides, the binding signal in test [7] was 1.12 fold enrichment (6-mer frequency, TF over GST control); in test [8], 1.13 fold enrichment (6-mer frequency, TF over GST control); in [9] it was 1.12 fold enrichment (6-mer frequency, TF over GST control); in [10], 1.03 fold enrichment (6-mer frequency, TF over GST control); in test [11], 1.1 fold enrichment (6-mer frequency, TF over GST control); in test [12], 1.1 fold enrichment (6-mer frequency, TF over GST control). The binding signal in test [13] was 1.05 fold enrichment (6-mer frequency, TF over GST control); in test [14], 1.38 fold enrichment (6-mer frequency, TF over GST control); in test [15] it was 1.27 fold enrichment (6-mer frequency, TF over GST control); in test [16], 1.03 fold enrichment (6-mer frequency, TF over GST control).

As for TGCTGT, the binding signal in [1] was 1.03 fold enrichment (6-mer frequency, TF over GST control); in [2], 1 fold enrichment (6-mer frequency, TF over GST control); in test [4], 1.09 fold enrichment (6-mer frequency, TF over GST control); in test [5], 1.13 fold enrichment (6-mer frequency, TF over GST control); in [7], 1 fold enrichment (6-mer frequency, TF over GST control); in [9], 1.01 fold enrichment (6-mer frequency, TF over GST control). Also, the binding signal in [10] was 1.06 fold enrichment (6-mer frequency, TF over GST control); in [11] it was 1.18 fold enrichment (6-mer frequency, TF over GST control); in test [12] it was 1.06 fold enrichment (6-mer frequency, TF over GST control); in test [13], 1.19 fold enrichment (6-mer frequency, TF over GST control); in test [14], 1.15 fold enrichment (6-mer frequency, TF over GST control); in test [15], 1.12 fold enrichment (6-mer frequency, TF over GST control). Further, in test [16], the binding signal was 1.17 fold enrichment (6-mer frequency, TF over GST control).
